Laboratory results: PubChem BioAssay (Tox21)
Records with an inconclusive call do not appear. Entries that show only a call come without a potency. Calls of active or inactive are those of the source. Calls follow the shape of the dose curve; as a rule, active = well fitted cell-killing curve with a large enough effect in the repeat runs; inconclusive = weak or mixed curves; inactive = flat fitted curve, though single readings scatter.

Assay: qHTS assay to identify small molecule antagonists of the estrogen related receptor (ERR) signaling pathway - cell viability counter screen (AID 1224818);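 also: viability measured after 17.5 h of compound exposure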
Conditions: ERR reporter cell line viability counter screen; series mostly up to 46.1 µM
Summary of the method: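 After a 6 h pre-incubation, ERR cells were dosed by pin tool with compounds, positive/negative controls or DMSO alone. Following 17.5 h at 37 C and 30 min with CellTiter-Fluor, fluorescence was recorded.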

Structure (SMILES) | Potency
CCCCCCCCCCCCCCCC(=O)OC(CC(=O)O)C[N+](C)(C)C (stereo unspecified) | inactive
CC[C@H](NC(=O)c1c(C)c(-c2ccccc2)nc2ccccc12)c1ccccc1 | inactive
C=C(C)C1CC=C(C(=O)O)CC1 (stereo unspecified) | inactive
NC/C=C\C(=O)O | inactive
CC(C)(C)NCC(O)COc1cccc2[nH]c(=O)[nH]c12 (stereo unspecified) | inactive
CCN(CC)CCNC(=O)c1ccc(NS(C)(=O)=O)cc1 | inactive
CC1=C(C(=O)O)N2C(=O)[C@@H](NC(=O)C(N)c3ccccc3)[C@H]2SC1 (stereo partly specified) | inactive
Nc1ccc(-c2nc3ccc(-c4nc5ccc(N)cc5[nH]4)cc3[nH]2)cc1 | inactive
CC1=C(C(=O)O)N2C(=O)[C@@H](NC(=O)C(N)C3=CCC=CC3)[C@H]2SC1 (stereo partly specified) | inactive
CCCCCCC/C=C\CCCCCCCCC(=O)O | inactive
COC(=O)c1c(C)[nH]c(C)c1C(=O)c1ccccc1Cc1ccccc1 | inactive
C=CC(N)CCC(=O)O (stereo unspecified) | inactive
CCCCCCCCCCCCCCCCCCN(CCCCCCCCCCCCCCCCCC)CCCN(CCO)CCO | inactive
CC(N)(Cc1ccc(O)c(O)c1)C(=O)O (stereo unspecified) | inactive
N[C@H](C(=O)O)[C@H]1C[C@@H]1C(=O)O | inactive
C[N+](C)(C)CCOP(=O)(O)OP(=O)([O-])OC[C@H]1O[C@@H](n2ccc(N)nc2=O)[C@H](O)C1O (stereo partly specified) | inactive
CNc1ncnc2c1ncn2[C@@H]1O[C@H](CO)C(O)[C@H]1O (stereo partly specified) | inactive
CN1C2CCC1CC(OC(c1ccccc1)c1ccccc1)C2 (stereo unspecified) | inactive
COc1cc(N)c(Cl)cc1C(=O)OCCN1CCCCC1 | inactive
COc1ccc(-c2cc3ncc(C)n3c(Nc3ncccc3C(N)=O)n2)cc1OC | inactive
CCc1cncnc1N1CCN(Cc2nc3ccc(C(F)(F)F)cc3[nH]2)CC1 | inactive
